DAT uptake mod: modulates human dopamine transporter uptake under cocaine; B-score at 10 µM; Q01959; LLC-PK1 hDAT cells, [14C]-dopamine uptake with cocaine IC80; actives deviate in either direction; hit rate 1.3% among 110,000;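 active = Z score or B-score, a plate-position-corrected score, falls beyond the plate's 99.7% confidence bounds, in either direction; inactive = both scores lie inside the 99.7% bounds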;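 note: scored against the spread of the other compound wells on the same plate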
Target sequence (Q01959 whole entry, looked up): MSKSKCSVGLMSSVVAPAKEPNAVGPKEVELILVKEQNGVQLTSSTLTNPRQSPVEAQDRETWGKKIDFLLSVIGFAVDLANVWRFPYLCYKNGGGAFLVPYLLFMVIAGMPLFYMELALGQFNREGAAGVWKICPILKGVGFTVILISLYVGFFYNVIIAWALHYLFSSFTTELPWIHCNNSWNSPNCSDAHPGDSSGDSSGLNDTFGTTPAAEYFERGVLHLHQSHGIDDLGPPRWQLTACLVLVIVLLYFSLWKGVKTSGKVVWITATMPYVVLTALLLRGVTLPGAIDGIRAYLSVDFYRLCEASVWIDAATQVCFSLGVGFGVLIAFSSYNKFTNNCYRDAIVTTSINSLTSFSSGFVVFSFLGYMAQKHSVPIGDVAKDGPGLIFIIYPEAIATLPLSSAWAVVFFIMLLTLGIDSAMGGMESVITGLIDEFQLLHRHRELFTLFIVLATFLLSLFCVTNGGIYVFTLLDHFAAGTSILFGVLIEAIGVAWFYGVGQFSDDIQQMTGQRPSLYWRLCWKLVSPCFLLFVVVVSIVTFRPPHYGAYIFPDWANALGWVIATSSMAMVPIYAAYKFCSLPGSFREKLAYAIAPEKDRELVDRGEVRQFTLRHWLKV
BAP1 inh: blocks human BAP1 ubiquitin-AMC hydrolysis | calls only at 20 µM | hit rate 0.48% among 72,000 | Q92560 | recombinant BAP1, Ub-AMC hydrolysis fluorescence kinetic; hits give low values;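 active = activity remaining at or below 50% of control, provided the compound also passes the data quality filters; inactive = the rest, including low values that fail the filters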;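 note: 100% = DMSO wells rate and 0% = substrate alone blank rate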
D1 mod: allosteric modulators of human D1 dopamine receptor | P21728 | HEK293 D1, CRE-luciferase, dopamine EC30 potentiation; actives deviate in either direction | B-score at 10 µM | hit rate 5.9% among 58,000 | AID 641;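 active = luminescence count or its row- and column-corrected plate score outside the 99.7% band of the plate's sample wells, on either side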
D1 PAM confirm: D1 receptor (human) allosteric modulation, confirmed; shares compounds with D1 mod; HEK293 D1 CRE-luciferase, dopamine EC30 potentiation; hits give high values; luminescence at 10 µM; hit rate 88% among 2,200; AID 642;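 active = luminescence in either of two replicates above the same-plate mean plus 3 SD of the low-dose dopamine control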
D1 ag no DA: activates D1 CRE-luciferase signal without dopamine present; shares compounds with D1 mod; HEK293 D1 CRE-luciferase, luminescence, no dopamine; hits give high values; luminescence at 10 µM; hit rate 0.8% among 1,900; in the data active = luminescence above about 3900
Isoprot counter: isoproterenol response counter-screen activity for D1 modulators; shares compounds with D1 mod; hit rate 63% among 2,200; AID 647; HEK293 D1 CRE-luciferase, isoproterenol EC30 counter-screen; hits give high values; luminescence at 10 µM;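 active = luminescence in either replicate above plate mean of wells with a partly effective reference agonist dose plus 3 SD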;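 note: isoproterenol raises cAMP through native beta-adrenoceptor Gs so signal bypasses D1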
Starred values were filed as active, the others as inactive; i = inactive; x = no result shown. This excerpt belongs to a sample that is enriched for hits.

SMILES	DAT uptake mod	BAP1 inh	D1 mod	D1 PAM confirm	D1 ag no DA	Isoprot counter
CC(=O)NCc1nc2ccccc2[nH]1	x	i	x	x	x	x
N#CC1=C(N)Oc2n[nH]c(-c3cccs3)c2C1c1ccco1 (centres undefined)	-0.83	i	1.5	x	x	x
Cc1ccc2nc(N3CCC(C(=O)O)CC3)nc(-c3ccccc3)c2c1	0.26	i	6.5*	10876*	1380	3708*
CCOC(=O)Cc1nnc(NC(=O)c2ccccc2OCC)s1	1.8	i	2.7*	8096*	1648	3560*
O=C(Nc1nc2n(n1)C(c1ccccc1)C=C(c1ccccc1)N2)c1ccco1 (centres undefined)	-0.42	x	2.9*	11140*	1520	3016*
O=C1CC(c2ccsc2)c2cc3c(cc2N1)OCCO3 (centres undefined)	-1	i	5.8*	14472*	1508	2832
O=c1oc2ccc(Cl)cc2cc1-c1nnc(Nc2ccc(F)cc2)s1	x	i	x	x	x	x
c1cncc(-c2nnc3n2N=C(c2cccs2)CS3)c1	-0.0035	i	4.1*	15800*	1740	4104*
COc1ccc(-c2cn3ccccc3n2)cc1OC	1	i	12*	12712*	x	3136*
COC(=O)C1=C(C)N(C)C(=S)NC1c1cccc(OC)c1 (centres undefined)	x	i	x	x	x	x
O=C(c1cccs1)c1coc2ccc(O)c(CN3CCOCC3)c12	1	i	18*	20688*	x	3180*
C=CCN1C(=O)C(C(c2cccc([N+](=O)[O-])c2)C2C(=O)NC(=S)N(CC=C)C2=O)C(=O)NC1=S (centres undefined)	x	i	x	x	x	x
CC1(C)CC(=O)c2cnc(NC(=O)Cc3ccc(Cl)cc3)nc2C1	0.34	i	0.5	x	x	x
Cc1ccc(Nc2nc(Cl)nc(N(C)C#N)n2)cc1	0.12	x	x	x	x	x
c1coc(CNc2nc3ccccc3n2CCN2CCOCC2)c1	0.024	i	-0.71	x	x	x
CCOc1ccc(-c2noc(CCC(N)=O)n2)cc1OCC	2.1	i	11*	16532*	1780	3756*
CN1CCN(S(=O)(=O)c2ccc(NC(=O)c3ccc(Br)o3)cc2)CC1	-0.019	i	-0.57	x	x	x
O=C(NCc1cccs1)C1CC(c2ccccc2O)=NO1 (centres undefined)	x	i	2.8*	6344*	1416	2728
Cc1ccc(-c2nc(Nc3ccccc3C)sc2C)cc1	x	i	x	x	x	x
CC(=O)Nc1nc2n(n1)C(c1ccccc1)C=C(c1ccccc1)N2 (centres undefined)	0.98	i	3.4*	6792*	1432	2416
Cc1cccc(Nc2ncc3c(n2)CC(c2ccco2)CC3=O)c1 (centres undefined)	0.56	i	0.32	x	x	x
Cc1ccc(-n2ncc3c(=O)[nH]c(SC(C)C)nc32)cc1	0.065	i	17*	12920*	1492	3760*
CCCC(=O)Nc1cc(C)c2c(=O)oc3ccccc3c2n1	-0.9	i	3.3	x	x	x
Nc1nc(N2CCCCC2)nc2ccccc12	x	x	-2	x	x	x
COc1cccc(C(=O)Nc2nc(-c3ccc(F)cc3)cs2)c1	x	i	x	x	x	x
SMILES	DAT uptake mod	BAP1 inh	D1 mod	D1 PAM confirm	D1 ag no DA	Isoprot counter
CCC(=O)NC(C)C(c1cccs1)N1CCN(Cc2ccccc2)CC1 (centres undefined)	-0.18	x	x	x	x	x
Cc1cc(C)cc(Nc2ncc3c(n2)CC(c2ccco2)CC3=O)c1 (centres undefined)	1.9	i	4.7*	7924*	1512	3048*
COc1ccc(C(c2nnnn2Cc2cccs2)N2CCN(c3ccccc3F)CC2)cc1OC (centres undefined)	-0.53	i	3.1*	6372	1596	2472
COC(=O)c1oc2ccc(Br)cc2c1NC(=O)CN1CCN(C)CC1	-0.063	i	1.2	x	x	x
COc1cccc(-c2noc(CCC(=O)Nc3cccnc3)n2)c1	0.16	i	1.6	x	x	x
CCOc1ccc(C(=O)OCn2nnc3ccccc3c2=O)cc1OC	-1.6	i	16*	23528*	1684	4812*
O=C(c1cccc(F)c1)N1CCN=C1SCc1cccnc1	0.88	i	0.0098	x	x	x
N#Cc1c2n(c3c(=O)[nH]cnc13)CCCC2	0.67	i	0.32	x	x	x
CCOc1ccc(S(=O)(=O)Nc2ccc3c(c2)OCO3)c2cccnc12	-0.012	i	4.8*	9784*	1612	3300*
CCC1(C)Cc2c(C#N)c(N)n(N)c(=S)c2CO1 (centres undefined)	-0.069	i	1	x	x	x
N#Cc1c(NC(=O)CCCN2C(=O)c3ccccc3C2=O)sc2c1CCCC2	x	i	x	x	x	x
CCOC(=O)c1[nH]c(COC(=O)C2CC(=O)N(Cc3ccccc3)C2)c(C(=O)OCC)c1C (centres undefined)	x	i	2.9*	4948	1448	2652
COc1ccc(Cn2c(=O)n(Cc3ccco3)c(=N)c3c4c(sc32)COC(C)(C)C4)cc1	0.13	x	21*	22180*	1932	10996*
COC(=O)CCC(=O)NNC(=O)CCCOc1ccc(Cl)cc1Cl	-0.54	x	x	x	x	x
Cc1ccccc1Cn1c(C(=O)OC(C)C)cc2c1ccn2C	0.24	x	x	x	x	x
CSc1nnc(-c2ccccc2)o1	-0.27	i	1.5	x	x	x
OC1CCN(c2c3c(nc4cc(-c5ccc(F)cc5)nn24)CCC3)CC1	1.5	x	x	x	x	x
CCOc1ccc(S(=O)(=O)NCc2ccc(F)cc2)c2cccnc12	-2.7	i	10*	10944*	x	2940*
CC(N=Cc1ccc(O)cc1)C12CC3CC(CC(C3)C1)C2 (centres undefined)	x	i	x	x	x	x
CC(=O)N1N=C(c2c(-c3ccccc3)c3cc([N+](=O)[O-])ccc3[nH]c2=O)CC1c1cccc(Br)c1 (centres undefined)	x	i	x	x	x	x
O=C(Nc1ccccc1C(=O)O)c1cc(S(=O)(=O)Nc2ccc(Br)cc2)ccc1Cl	x	i	x	x	x	x
Cc1ccc(-c2cc(-c3ccc(F)cc3)nc(N)c2C#N)o1	0.36	i	15*	26016*	2012	4452*
O=C(CSc1nnc2scc(-c3ccccc3)n12)Nc1ccc2c(c1)OCCO2	0.44	i	1.4	x	x	x
CCOC(=O)c1cnc(-n2nc(C)cc2C)nc1NCCc1ccccc1	2	i	1	x	x	x
CC1CCCC(C)N1CC(O)COc1ccc(N=Cc2ccccc2O)cc1 (centres undefined)	x	i	x	x	x	x
SMILES	DAT uptake mod	BAP1 inh	D1 mod	D1 PAM confirm	D1 ag no DA	Isoprot counter
Cc1ccc2c(c1)N(C(=O)CSc1nncn1C)C(C)(C)c1ssc(=S)c1-2	-0.15	i	2.8*	6228*	x	2648*
CCOC(=O)CSc1nc2c(sc(=S)n2Cc2ccco2)c(=O)n1-c1ccccc1	-0.044	i	4.5*	8252*	1608	2980
CC(C)(C)NCC(O)c1cc(O)cc(O)c1 (centres undefined)	0.25	i	8.1*	7100*	2544	6212*
CCCCn1c(=O)[nH]c(=O)c2c1nc(COc1ccc(C#N)cc1)n2CCC	-0.11	i	0.52	x	x	x
CCCc1[nH]c(C(=S)SCC)cc1CC	x	i	x	x	x	x
COc1ccc2ncn(-c3ccccc3)c2c1	0.82	i	5.1*	8964*	1568	3308
Cc1cccc(-c2nnc3n2N=C(c2ccccc2)CS3)c1	0.44	i	16*	3880	1728	4692*

Bioassay records from PubChem.
